Hit rate of the full screen: of about 420,000 compounds, about 50,000 (12%) were called active. Where a call stands in place of a potency, no number is given. About 26% were inconclusive and are not listed. This is one part of a sample in which actives are shown more often than they occur. A number with no mark means an inactive call. The call rests on the fitted dose curve; in most records, active means well fitted inhibition curve with a large enough effect; inconclusive means small, poorly fitted or top-dose-only effect; inactive means flat fitted curve, though single readings scatter.
Experiment: qHTS for Inhibitors of human tyrosyl-DNA phosphodiesterase 1 (TDP1): qHTS in cells in presence of CPT; further: nearly all actives have a fitted effect of over 55% in size
Settings: chicken DT40 Tdp1-/-;hTDP1 cells + 20 nM CPT, ATP luminescence, 48 h; series mostly up to 46.2 µM
Outline: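 Chicken DT40 Tdp1-/- cells stably complemented with human TDP1 were seeded at 400 cells/well in medium containing 20 nM camptothecin, exposed to pin-transferred compounds, and grown at 37 °C for at least 48 hr. Viability was read as ATP luminescence.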
Potency means the concentration at half of the fitted maximal effect.

| Compound | Potency | activity change, negative = growth inhibition |
| --- | --- | --- |
| CCCc1ccc(C(=O)COC(=O)CN2C(=O)NC3(CCCCC3C)C2=O)cc1 (centres undefined) | inactive | – |
| CC(C)(C)NC(=O)NCc1ccco1 | inactive | – |
| O=Cc1c(Cl)cccc1Cl | inactive | – |
| COc1cc(C(=O)OCC(=O)NC23CC4CC(CC(C4)C2)C3)cc(OC)c1OC | 29.1 µM (active) | – |
| COc1cccc(CC(=O)OCC(=O)NCc2ccc3c(c2)OCO3)c1 | inactive | – |
| CCOc1ccc(S(=O)(=O)NCCCn2ccnc2)cc1NC(C)=O | inactive | – |
| COc1ccccc1C(CNC(=O)c1ccc(C)c(S(=O)(=O)N2CCCCC2)c1)N(C)C (centres undefined) | inactive | – |
| O=S1(=O)CSCS(=O)(=O)C1 | inactive | – |
| CC(C)=CCN1CCC2(CCc3ccccc32)CC1 | 11.6 µM (active) | – |
| O=C(Nc1ccccc1)c1nnsc1S(=O)(=O)c1ccc(Cl)cc1 | 4.61 µM (active) | – |
| CCCCNC(=O)C1CCCNC1=O (centres undefined) | inactive | – |
| Cc1cccc(NC(=O)Cc2ccc(Br)cc2)n1 | inactive | – |
| CN(Cc1ccccc1)C(=O)CCc1ccccc1 | inactive | – |
| Cc1cc(C(=O)OCC(=O)NCc2ccco2)c(C)n1-c1ccccc1 | 2.31 µM (active) | – |
| FC(F)(F)c1ccccc1-c1cc(NCc2ccccc2)ncn1 | 7.31 µM (active) | – |
| COC(=O)c1ccc(S(=O)(=O)N2CCc3ccccc3C2)cc1 | inactive | – |
| Cc1cccc(N2CCN(C(=O)c3ccccc3NC(=O)C3CCCCC3C(=O)O)CC2)c1 (centres undefined) | inactive | – |
| O=C(O)CCN(Cc1ccccc1)S(=O)(=O)c1c(Cl)cccc1Cl | inactive | – |
| COc1cncc(-c2cnc3sc(NCCc4ccccn4)nn23)c1 | 13 µM (active) | – |
| Cc1c(C(=O)N2CCCc3ccccc32)oc2ccccc12 | inactive | – |
| CCN(Cc1ccccc1)C(=O)CCS(=O)(=O)c1ccc2c(c1)oc(=O)n2C | inactive | – |
| COc1ccc(C)cc1NC(=S)N1CCOCC1 | inactive | – |
| CCc1ccc2c(c1)C(c1ccc([N+](=O)[O-])cc1)=NNC(c1ccccc1)=N2 | inactive | – |
| CCc1nnc(SCc2cccc(F)c2)nc1CC | inactive | – |
| CCOC(=O)c1[nH]c(C)c(CCC(=O)NCc2ccccc2C)c1C | inactive | – |

| Compound | Potency | activity change, negative = growth inhibition |
| --- | --- | --- |
| Cc1ccc(CCNC(=O)Cn2c(-c3cccs3)cc3cc(F)ccc32)cc1 | 18.4 µM (active) | – |
| CCC(C)Sc1nc2c(cnn2-c2ccc(F)cc2)c(=O)[nH]1 (centres undefined) | inactive | – |
| Cc1cccc(-c2nnc(SCC(=O)O)n2Cc2ccccc2)c1 | inactive | – |
| CCOC(=O)c1c(C)oc(C)c(C(=O)OCC)c1=O | inactive | – |
| CCN(CC)CCCNC(=O)CCn1nc(-c2ccc(Cl)cc2)ccc1=O | inactive | – |
| CCN(CC)S(=O)(=O)c1ccc(N(C)Cc2cccc(OC)c2OC)nc1 | 23.1 µM (active) | – |
| CN(C)S(=O)(=O)c1ccc(NC(=O)N2CCOCC2)cc1 | inactive | – |
| COc1ccc(CCNC(=O)CSc2nnc3ccc(-c4ccncc4)nn23)cc1 | inactive | – |
| CCC1SC(CC)C(=O)N(CC(=O)NC2CCCCC2)C1=O (centres undefined) | inactive | – |
| OCC[C@H]1C[C@H](O)[C@@H](O)[C@]2(CCc3ccccc3O2)O1 | inactive | – |
| CC(=O)c1ccc(F)c(-c2cc(C)cc3c2OC(CNC(=O)Cc2c[nH]c4ccccc24)C3)c1 (centres undefined) | – | 11.9% [at 9.04 µM] |
| O=C(NCc1ccncc1)C(=O)NCc1ccco1 | inactive | – |
| NC(=O)C(=O)N/N=C/c1ccc([N+](=O)[O-])o1 | 10.6 µM (active) | – |
| Cc1ccc(O)c(-c2cc(C(=O)NCc3ccccc3)[nH]n2)c1 | inactive | – |
| CC(C)C(=O)NC(C)c1nnc2n1CCN(Cc1cccc3ncccc13)CC2 (centres undefined) | – | 24.6% [at 9.04 µM] |
| CCN(CC)CCn1cnc2c1c(=O)[nH]c(=O)n2Cc1ccccc1 | inactive | – |
| Cc1cn(C)c(=O)n(C)c1=O | inactive | – |
| COc1ccc(NC(=O)CSc2nnnn2-c2cccc(OC)c2)cc1 | inactive | – |
| Cc1c(NC(=O)CSc2nnc(-c3cccnc3)n2N)c(=O)n(-c2ccccc2)n1C | inactive | – |
| COc1ccc(C2CC(c3cccs3)=NN2C(=O)CCC(=O)O)cc1OC (centres undefined) | inactive | – |
| CC(=O)Cn1cnc2c(cnn2-c2ccccc2)c1=O | inactive | – |
| O=C(Nc1ccccc1Cl)Nc1cccc2cccnc12 | inactive | – |
| COc1ccc(CNC(=O)CN2C(=O)NC3(CCCc4sccc43)C2=O)cc1 (centres undefined) | inactive | – |
| CC(C)Oc1ccc(CCc2n[nH]c(=S)n2Cc2ccccc2)cc1 | 25.9 µM (active) | – |
